Records with an inconclusive call do not appear. The source made the active and inactive calls. The calls were made as follows: active = hit-call score of the fitted dose curve at least 0.9, where 1 is the maximum; inconclusive = response in the unintended direction; inactive = score below 0.9.
Assays:
[1] = TOX21_p53_BLA_p2_viability: Viability Assessment in the Tox21 HCT-116 p53 Agonism Beta-lactamase Assay, Phase 2 (AID 2283591);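 also: compound exposure lasted 16 h at 37 °C; actives lower the ATP signal meaning cytotoxicity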
In short: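 HCT116 p53-bla cells, 4000/well, dosed after 5 h plating (217-fold dilution of DMSO stocks) and incubated 16 h at 37C. Viability taken as cellular ATP by CellTiter-Glo luminescence after 30 min RT; signal loss marks cytotoxicity.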

[2] = biological target: Cellular tumor antigen p53 (Homo sapiens) (UniProt P04637); experiment: TOX21_p53_BLA_p2_ratio: Tox21 HCT-116 p53 Agonism Beta-lactamase Assay, Ratio, Phase 2 (AID 2283592)
In short: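 Ratio endpoint: beta-lactamase cleavage of CCF4-AM, blue (460 nm) over green (530 nm). HCT116 reporter line; 16 h treatment, 37C; substrate 2 h RT.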

[3] = TOX21_p53_BLA_p3_viability: Viability Assessment in the Tox21 HCT-116 p53 Agonism Beta-lactamase Assay, Phase 3 (AID 2283593);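 also: cells exposed to compound for 16 h before reading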
In short: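 HCT116 cells, 4000/well, dosed 5 h after plating by pin transfer (217-fold dilution from DMSO stock) and incubated 16 h at 37C, 5% CO2. Viability read as ATP luminescence with CellTiter-Glo after 30 min at room temperature.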

[4] = biological target: Cellular tumor antigen p53 (Homo sapiens) (UniProt P04637); experiment: TOX21_p53_BLA_p3_ratio: Tox21 HCT-116 p53 Agonism Beta-lactamase Assay, Ratio, Phase 3 (AID 2283596)
In short: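 Cells were seeded at 4000/well, rested 5 h at 37C, then dosed with DMSO compound solutions (217-fold dilution) for 16 h. CCF4-AM substrate was loaded for 2 h at room temperature, and the 460/530 nm emission ratio was fitted for gain of signal versus DMSO.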

[5] = TOX21_p53_BLA_p4_viability: Viability Assessment in the Tox21 HCT-116 p53 Agonism Beta-lactamase Assay, Phase 4 (AID 2283597);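 also: hits lower the luminescence signal meaning cytotoxicity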
In short: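 Cytotoxicity was inferred from loss of CellTiter-Glo luminescence. HCT116 cells had been dosed with compounds after 5 h plating, incubated 16 h at 37C and 5% CO2, and exposed to the CCF4-AM substrate for 2 h.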

[6] = TOX21_p53_BLA_p5_viability: Viability Assessment in the Tox21 HCT-116 p53 Agonism Beta-lactamase Assay, Phase 5 (AID 2283600)
In short: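 Luciferase-coupled ATP quantitation of cells treated for 16 h (37C, 5% CO2) with test chemicals delivered in DMSO via a 217-fold dilution; 4000 cells/well; reagent incubated 30 min at room temperature before luminescence reading.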

[7] = biological target: Cellular tumor antigen p53 (Homo sapiens) (UniProt P04637); experiment: TOX21_p53_BLA_p4_ratio: Tox21 HCT-116 p53 Agonism Beta-lactamase Assay, Ratio, Phase 4 (AID 2283601)
In short: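 HCT-116 p53 beta-lactamase reporter cells (4000/well) preincubated 5 h, then compound (217-fold dilution of DMSO stock) for 16 h at 37C. CCF4-AM substrate added 2 h at room temperature; 460/530 nm emission ratio fitted upward versus DMSO.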

Measured: AC50

Cellular tumor antigen p53 (Homo sapiens), sequence (P04637 whole entry, looked up): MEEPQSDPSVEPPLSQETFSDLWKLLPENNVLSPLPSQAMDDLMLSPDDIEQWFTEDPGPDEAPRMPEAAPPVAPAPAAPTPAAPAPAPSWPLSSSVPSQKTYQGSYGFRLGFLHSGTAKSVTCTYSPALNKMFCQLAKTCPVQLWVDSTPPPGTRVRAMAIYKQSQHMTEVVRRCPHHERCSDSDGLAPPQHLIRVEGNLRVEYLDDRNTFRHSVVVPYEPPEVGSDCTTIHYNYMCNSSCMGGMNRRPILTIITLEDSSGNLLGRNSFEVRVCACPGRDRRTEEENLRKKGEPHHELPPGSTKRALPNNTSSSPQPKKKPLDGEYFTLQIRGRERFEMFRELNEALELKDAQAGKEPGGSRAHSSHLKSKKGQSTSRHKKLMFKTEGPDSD

COc1cc(C)nc(-n2nc(C)cc2OC)n1
inactive: all assays above

CCCCCCCCCCCCCCC(=O)O
inactive: all assays above

CN(C)CCN(C)CCN(C)C
inactive: all assays above

CCCCN(CCCC)CC(O)c1cc(Cl)cc2c1-c1ccc(Cl)cc1/C2=C/c1ccc(Cl)cc1 (stereo not given)
inactive: all assays above

CC(C)(C(=O)O)c1ccc(C(O)CCCN2CCC(C(O)(c3ccccc3)c3ccccc3)CC2)cc1 (stereo not given)
inactive: all assays above

Cc1ncc(CSSCc2cnc(C)c(O)c2CO)c(CO)c1O
inactive: all assays above

C[N+]1(C)CCC(=C(c2ccccc2)c2ccccc2)CC1
not listed: [7]
inactive: all other assays above

CCN(CC)c1ccc2c(-c3ccc(S(=O)(=O)O)cc3S(=O)(=O)[O-])c3ccc(=[N+](CC)CC)cc-3oc2c1
inactive: all assays above

CC(C[N+](C)(C)C)OC(N)=O (stereo not given)
not listed: [7]
inactive: all other assays above

OCCCNc1ccccc1
inactive: all assays above

CN[C@@H]1[C@H](O)[C@H](NC)[C@H]2O[C@@]3(O)C(=O)C[C@@H](C)O[C@H]3O[C@@H]2[C@H]1O
inactive: all assays above

CO[C@H]1/C=C/O[C@@]2(C)Oc3c(C)c(O)c4c(O)c(c5c(c4c3C2=O)=NC2(CCN(CC(C)C)CC2)N=5)NC(=O)/C(C)=C\C=C\[C@H](C)[C@H](O)[C@@H](C)[C@@H](O)[C@@H](C)[C@H](OC(C)=O)[C@@H]1C
inactive: all assays above

CNCCCCOc1ccccc1Cc1ccccc1
active: [5] 36.4 µM
not listed: [7]
inactive: all other assays above

Cc1nc2ccccn2c(=O)c1CCN1CCC(C(=O)c2ccc(F)cc2)CC1
inactive: all assays above

CCCCCCCCS(=O)(=O)Cl
inactive: all assays above

CCCCCCCCCOC(=O)c1ccc(O)cc1
inactive: [3] | [4] | [6]
active: [1] 53.3 µM | [2] 80.5 µM | [5] 23 µM | [7] 39.3 µM

C1=CC2C3C=CC(C3)C2C1 (stereo not given) (tested in a mixture with another compound)
not listed: [7]
inactive: all other assays above

CC(C)NNC(=O)c1ccncc1
inactive: all assays above

O=C[C@H](O)[C@@H](O)[C@@H](O)[C@H](O)CO
inactive: all assays above

CCCCCCCCCCCCI
not listed: [7]
inactive: all other assays above
